Laboratory results as given in PubChem BioAssay (NCATS).
Results filed as inconclusive are left out. Calls of active or inactive are those of the source. Calls follow the shape of the dose curve; as a rule, active = well fitted curve in the direction sought with a large enough effect; inconclusive = small, poorly fitted or top-dose-only effect, or another doubt; inactive = no such curve, though single readings can be large; an effect the other way counts as inactive or inconclusive. Starred links: 1 amine or outer side, 2 acyl side, 3 side chain; linkers in the order of their positions; H or OH if unused. Positions of bridges follow the written chain, without caps; N, C: chain ends. Non-standard residues stand in square brackets, D forms with d. Residues, ends and D or L forms follow the SMILES beside them. Chains are numbered I, II in the order given. Actinocin(9to1) = Cc1c2oc3c(C)ccc(C(=O)[*:1])c3nc-2c(C(=O)[*:2])c(N)c1=O; NMeV = CN[CH](C(=O)O)C(C)C; Sar = CNCC(=O)O

Assays:
[1] = Quantitative High-Throughput drug screen in 47 multiple myeloma cell lines against the NCATS MIPE library collection: KMS12BM_JCRB cell viability assay (AID 1918971); also: nearly all actives have a fitted effect of over 35% in size
Method in brief: (§1)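 Myeloma cell lines, 500 cells per well, exposed to MIPE 4.0 library compounds for 48 h at 37C, 5% CO2. Viability from ATP by CellTiter-Glo luminescence; normalised to DMSO (100%) and media-only (0%) wells.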

[2] = Quantitative High-Throughput drug screen in 47 multiple myeloma cell lines against the NCATS MIPE library collection: KMS12PE_JCRB cell viability assay (AID 1918972); also: nearly all actives have a fitted effect of over 30% in size
Method in brief: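 Approved and investigational drugs from MIPE 4.0 were added by pin tool to 500 cells per well. After 48 hours at 37C, ATP-based CellTiter-Glo luminescence indicated remaining viability.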

[3] = Quantitative High-Throughput drug screen in 47 multiple myeloma cell lines against the NCATS MIPE library collection: KMS20_JCRB cell viability assay (AID 1918973); also: nearly all actives have a fitted effect of over 45% in size
Method in brief: as §1

[4] = Quantitative High-Throughput drug screen in 47 multiple myeloma cell lines against the NCATS MIPE library collection: KMS21BM_JCRB cell viability assay (AID 1918974); conditions: ATP luminescence, 48 h; viability: at 45.8 µM (top of the series)
Method in brief: as §1

[5] = Quantitative High-Throughput drug screen in 47 multiple myeloma cell lines against the NCATS MIPE library collection: KMS26_JCRB cell viability assay (AID 1918975); also: nearly all actives have a fitted effect of over 45% in size
Method in brief: as §1

[6] = Quantitative High-Throughput drug screen in 47 multiple myeloma cell lines against the NCATS MIPE library collection: NCIH929_DSMZ cell viability assay (AID 1918978); also: nearly all actives have a fitted effect of over 35% in size
Method in brief: (§2)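 MIPE 4.0 approved/investigational drugs; 500 cells/well; 48 h 37 °C humidified 5% CO2; CTG luminescence readout; DMSO = 100%, media = 0% viability.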

[7] = Quantitative High-Throughput drug screen in 47 multiple myeloma cell lines against the NCATS MIPE library collection: OCIMY1_PLB cell viability assay (AID 1918979); also: nearly all actives have a fitted effect of over 35% in size
Method in brief: as §2

[8] = Quantitative High-Throughput drug screen in 47 multiple myeloma cell lines against the NCATS MIPE library collection: MM1S_ATCC cell viability assay (AID 1918980); also: nearly all actives have a fitted effect of over 45% in size
Method in brief: as §2

[9] = Quantitative High-Throughput drug screen in 47 multiple myeloma cell lines against the NCATS MIPE library collection: MMM1_PLB cell viability assay (AID 1918976); also: nearly all actives have a fitted effect of over 35% in size
Method in brief: as §2

[10] = Quantitative High-Throughput drug screen in 47 multiple myeloma cell lines against the NCATS MIPE library collection: MOLP8_DSMZ cell viability assay (AID 1918977); also: nearly all actives have a fitted effect of over 45% in size
Method in brief: as §2

Measured: Potency
Potency is read from the fitted curve at half-maximal effect.

CCN(CC)Cc1ccc2cc(COC(=O)Nc3ccc(C(=O)NO)cc3)ccc2c1
active: [1] 0.469 µM | [2] 0.469 µM | [3] 0.332 µM | [4] 0.0418 µM | [5] 0.743 µM | [6] 0.59 µM | [7] 1.32 µM | [8] 0.59 µM

Cn1cc(CNCC2CCN(c3ncc(C(=O)NO)cn3)CC2)c2ccccc21
active: [1] 0.0235 µM | [2] 0.0372 µM | [3] 0.0296 µM | [5] 0.0166 µM | [9] 0.0418 µM | [10] 0.0132 µM | [6] 0.0209 µM | [7] 0.105 µM | [8] 0.0166 µM

CCc1cnn2c(NCc3ccc[n+]([O-])c3)cc(N3CCCC[C@@H]3CCO)nc12
active: [1] 0.0264 µM | [2] 0.0332 µM | [3] 0.0209 µM | [4] 0.0132 µM | [5] 0.0187 µM | [9] 0.0296 µM | [7] 0.0332 µM | [8] 0.0209 µM

C=CC(=O)N1CCc2ccc(-n3c(=O)ccc4cnc5ccc(-c6cnn(C)c6)cc5c43)cc21
active: [1] 4.69 µM | [2] 2.96 µM | [3] 0.833 µM | [5] 1.32 µM | [9] 1.87 µM | [10] 0.59 µM | [6] 1.66 µM | [7] 1.87 µM

CC(C)N1[N]C(=C2C=c3cc(O)ccc3=N2)c2c(N)ncnc21
active: [1] 0.166 µM | [2] 2.35 µM | [3] 0.743 µM | [4] 2.09 µM | [5] 1.18 µM | [9] 0.0833 µM | [10] 0.0833 µM | [6] 0.059 µM | [8] 0.469 µM

COc1cc(OC)c(C=CS(=O)(=O)Cc2ccc(OC)c(NCC(=O)O)c2)c(OC)c1
active: [1] 0.418 µM | [2] 0.105 µM | [3] 1.18 µM | [4] 0.0833 µM | [5] 1.32 µM | [10] 2.09 µM | [6] 2.64 µM | [7] 0.418 µM

CC(C)(N)c1ccc(-c2nc3ccccc3nc2-c2ccccc2)cc1
active: [1] 26.4 µM | [2] 7.43 µM | [3] 4.18 µM | [4] 5.26 µM | [5] 26.4 µM | [9] 18.7 µM | [6] 4.69 µM | [7] 23.5 µM | [8] 18.7 µM

Nc1ccc(C(=O)Nc2cccc(-c3nc(N4CCOCC4)c4oc5ncccc5c4n3)c2)cn1
active: [1] 23.5 µM | [2] 2.64 µM | [3] 1.48 µM | [4] 10.5 µM | [5] 2.35 µM | [9] 16.6 µM | [7] 16.6 µM

CCCCCCCN(CC)CCCC(O)c1ccc(NS(C)(=O)=O)cc1 (stereo not drawn)
active: [2] 16.6 µM
inactive: [1]

COC(=O)[C@H](CCCN=C(N)N)NS(=O)(=O)c1ccc(C)cc1
not listed: [9] | [10]
inactive: all other assays above

CNC(=O)c1cccc(-c2ccc3c(N4CCOC[C@H]4C)nc(N4CCOC[C@H]4C)nc3n2)c1
active: [1] 0.0166 µM | [2] 0.469 µM | [3] 0.0935 µM | [4] 0.166 µM | [5] 1.18 µM | [10] 0.0235 µM | [6] 0.0166 µM | [8] 0.0833 µM

N#Cc1c(C2CCNCC2)cc(-c2c(O)cccc2OCC2CC2)nc1N
active: [1] 14.8 µM | [2] 20.9 µM | [3] 23.5 µM | [4] 16.6 µM | [5] 18.7 µM | [9] 18.7 µM | [10] 14.8 µM | [8] 16.6 µM

NC(=NCCCCCCN=C(N)N=C(N)Nc1ccc(Cl)cc1)N=C(N)Nc1ccc(Cl)cc1
active: [1] 9.35 µM | [2] 16.6 µM | [3] 3.32 µM | [4] 7.43 µM | [5] 16.6 µM | [9] 20.9 µM | [10] 8.33 µM | [6] 3.32 µM | [7] 11.8 µM | [8] 2.09 µM

COc1cccc2c1C(=O)c1c(O)c3c(c(O)c1C2=O)C[C@@](O)(C(=O)CO)C[C@H]3O[C@H]1C[C@H](N)[C@H](O)[C@H](C)O1
active: [1] 0.166 µM | [2] 1.48 µM | [3] 0.0526 µM | [5] 0.296 µM | [9] 0.148 µM | [10] 0.187 µM | [6] 0.0935 µM | [7] 0.296 µM | [8] 0.0209 µM

COc1cc([C@@H]2c3cc4c(cc3[C@@H](O[C@@H]3O[C@@H]5CO[C@@H](c6cccs6)O[C@@H]5[C@H](O)[C@@H]3O)[C@H]3COC(=O)[C@H]23)OCO4)cc(OC)c1O
active: [1] 1.32 µM | [2] 1.32 µM | [3] 0.418 µM | [4] 1.87 µM | [5] 16.6 µM | [6] 14.8 µM | [7] 8.33 µM | [8] 0.059 µM

CNC(=O)c1ccc(Nc2cc(Nc3ccccc3S(=O)(=O)C(C)C)c3cc[nH]c3n2)nc1
active: [1] 16.6 µM | [2] 1.18 µM | [3] 0.935 µM | [4] 0.418 µM | [5] 18.7 µM | [9] 11.8 µM | [10] 10.5 µM | [8] 13.2 µM

Cn1cc(-c2cnn3c(N)c(Br)c([C@H]4CCCNC4)nc23)cn1
active: [1] 2.96 µM | [2] 3.72 µM | [3] 1.48 µM | [4] 0.833 µM | [5] 8.33 µM | [9] 0.662 µM | [10] 0.833 µM | [6] 0.833 µM | [8] 0.332 µM

CC(C=CC(=O)NO)=C[C@@H](C)C(=O)c1ccc(N(C)C)cc1
active: [1] 0.264 µM | [2] 0.235 µM | [3] 0.148 µM | [4] 0.166 µM | [5] 0.264 µM | [9] 0.187 µM | [10] 0.0935 µM | [6] 0.296 µM | [7] 0.372 µM | [8] 0.187 µM

CC(C)(O)Cn1c(NC(=O)c2ccc(-c3cn[nH]c3)s2)nc2cc(CN3CCOCC3)ccc21
active: [1] 2.35 µM | [2] 0.469 µM | [3] 2.96 µM | [5] 2.09 µM | [9] 2.09 µM | [10] 1.18 µM | [6] 1.66 µM | [7] 1.48 µM | [8] 1.66 µM

NC(=O)Nc1cc(-c2ccc(CN3CCOCC3)cc2)sc1C(N)=O
active: [1] 20.9 µM | [2] 1.18 µM | [3] 2.64 µM | [4] 1.32 µM | [5] 23.5 µM | [9] 6.62 µM | [10] 14.8 µM | [6] 2.64 µM | [8] 16.6 µM

COc1cccc2c1C(=O)c1c(O)c3c(c(O)c1C2=O)C[C@@](O)(C(=O)CO)C[C@@H]3O[C@H]1C[C@H](N)[C@@H](O)[C@H](C)O1
active: [1] 0.469 µM | [2] 2.35 µM | [3] 0.166 µM | [5] 1.48 µM | [9] 0.469 µM | [10] 0.372 µM | [6] 0.235 µM | [7] 1.66 µM | [8] 0.0662 µM

Cc1c2oc3c(C)ccc(C(=O)NC4C(=O)NC(C(C)C)C(=O)N5CCCC5C(=O)N(C)CC(=O)N(C)C(C(C)C)C(=O)OC4C)c3nc-2c(C(=O)NC2C(=O)NC(C(C)C)C(=O)N3CCCC3C(=O)N(C)CC(=O)N(C)C(C(C)C)C(=O)OC2C)c(N)c1=O (stereo not drawn) (I: TVP[Sar][NMeV] / II: TVP[Sar][NMeV]; ester I:1-I:C, II:1-II:C; linker I:N-II:N via Actinocin(9to1); configuration not given here)
inactive: all assays above

COc1cc2c(cc1OC)[C@@H]1C(=O)c3ccc4c(c3O[C@@H]1CO2)C=CC(C)(C)O4
active: [1] 0.418 µM | [2] 0.372 µM | [3] 6.62 µM | [4] 0.0662 µM | [5] 9.35 µM | [10] 11.8 µM | [6] 0.662 µM

C[C@@]12C(=O)OC(=O)[C@@]1(C)C1CCC2O1
active: [1] 1.66 µM | [2] 1.87 µM | [3] 2.64 µM | [5] 2.09 µM | [9] 1.87 µM | [10] 3.72 µM | [6] 2.64 µM | [7] 5.26 µM | [8] 1.66 µM

Cn1cc(C2=C(c3c4n(c5ccccc35)CCC(CN)C4)C(=O)NC2=O)c2ccccc21 (stereo not drawn)
active: [1] 14.8 µM | [2] 8.33 µM | [3] 6.62 µM | [4] 7.43 µM | [5] 18.7 µM | [9] 20.9 µM | [10] 13.2 µM | [6] 7.43 µM | [7] 20.9 µM | [8] 6.62 µM

COc1ccc(S(=O)(=O)Nc2cc(-c3c(O)ccc4ccccc34)c(O)c3ccccc23)cc1
active: [1] 26.4 µM | [2] 13.2 µM | [3] 9.35 µM | [4] 18.7 µM | [5] 14.8 µM | [9] 16.6 µM | [10] 7.43 µM | [6] 3.32 µM | [7] 10.5 µM | [8] 2.35 µM

CC(C)C[C@H](NC(=O)CNC(=O)c1cc(Cl)ccc1Cl)B1OC(=O)CC(CC(=O)O)(C(=O)O)O1 (stereo partly drawn)
active: [1] 0.0833 µM | [2] 0.0469 µM | [3] 0.166 µM | [5] 0.0935 µM | [9] 6.62 µM | [10] 0.0469 µM | [6] 0.0332 µM | [7] 0.059 µM | [8] 0.0418 µM

Oc1ccc(-c2ccc(-c3cc(Nc4cccc(CNC5CC5)c4)n[nH]3)cc2)c(O)c1
active: [1] 2.64 µM | [2] 1.05 µM | [3] 1.32 µM | [4] 0.59 µM | [5] 3.32 µM | [9] 2.35 µM | [10] 2.09 µM | [6] 1.18 µM | [7] 9.35 µM | [8] 1.66 µM
